Assay outcomes deposited in PubChem BioAssay by several laboratories.
ADAM10 inh: ADAM10 inhibition, QFRET primary screen; O14672; recombinant ADAM10, EDANS/DABCYL FRET peptide cleavage, 3 h; inhibition, % at 7 µM; 370,000 compounds, 0.62% hits; AID 720582;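 active = inhibition above a per-campaign cutoff equal to the mean of compounds falling between control-based bounds plus 3 SD, cut at about 20% in these data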;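 note: 0% = DMSO wells while the 100% control is not disclosed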
ADAM17 inh: inhibitors of human ADAM17. P78536. recombinant ADAM17, EDANS/DABCYL FRET peptide cleavage. inhibition, % at 6.95 µM. 370,000 compounds, 0.83% hits. AID 720648;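 active = inhibition above the mean of compounds lying between control limits plus 3 SD, set per campaign, cut at about 8.5% in these data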;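 note: 0% = DMSO-only wells as the low control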
Target sequence (P78536 215-824 limits assumed): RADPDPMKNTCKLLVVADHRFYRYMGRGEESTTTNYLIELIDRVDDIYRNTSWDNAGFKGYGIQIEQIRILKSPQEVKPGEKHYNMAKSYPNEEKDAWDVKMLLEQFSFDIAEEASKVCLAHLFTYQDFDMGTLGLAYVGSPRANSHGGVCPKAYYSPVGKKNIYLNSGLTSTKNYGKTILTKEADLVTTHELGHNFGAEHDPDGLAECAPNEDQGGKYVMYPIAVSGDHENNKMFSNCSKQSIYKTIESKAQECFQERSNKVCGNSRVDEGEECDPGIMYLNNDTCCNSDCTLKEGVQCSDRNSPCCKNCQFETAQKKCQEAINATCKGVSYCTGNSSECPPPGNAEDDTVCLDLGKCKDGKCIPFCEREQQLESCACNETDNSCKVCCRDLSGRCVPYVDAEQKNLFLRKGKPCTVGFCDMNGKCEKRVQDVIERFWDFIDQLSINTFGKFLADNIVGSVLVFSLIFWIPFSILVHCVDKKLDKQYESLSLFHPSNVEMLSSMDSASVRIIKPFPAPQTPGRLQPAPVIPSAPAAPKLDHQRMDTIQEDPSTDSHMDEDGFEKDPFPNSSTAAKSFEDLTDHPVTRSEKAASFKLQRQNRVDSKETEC
GC-A act: GC-A (human) enzyme activation; P16066; AID 1671463; 370,000 compounds, 0.14% hits; activation, % at 10 µM; HEK293 GC-A cells, cGMP TR-FRET, EC30 ANP; 0% at EC30 ANP, 100% saturating ANP; in the data active = activation above about 40%
NPR2 activator: GC-B (human) receptor activation | activation, % at 10 µM | 370,000 compounds, 0.11% hits | HEK293-GC-B cells, CNP EC30, cGMP TR-FRET; 0% at EC30 CNP, 100% saturating CNP | P20594;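 active = activation at 10 µM reaching about 35% in either raw or pattern-adjusted values, limit read from the data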
* = called active by the depositor. The list is not random: actives were taken first. Their share in the collection is about 1.3%.

`CC12CCC(C(=O)NNc3ccccc3)(OC1=O)C2(C)C` (centres undefined) gave ADAM10 inh -9, ADAM17 inh -5, GC-A act 2 and NPR2 activator 2.
`Cc1ccc(Nc2ncccc2C(=O)NCc2cccs2)c(C)c1` gave ADAM10 inh 10, ADAM17 inh 3, GC-A act 4 and NPR2 activator -10.
Screening CCN(C(=O)c1cccc(NC(=O)c2ccccc2)c1)C1CCCCC1 returned ADAM10 inh -6, ADAM17 inh 5, GC-A act -4 and NPR2 activator 9.
CS(=O)(=O)N1CCN(c2ccccc2NC(=S)NC(=O)c2ccco2)CC1 was read as ADAM10 inh -1, ADAM17 inh 0, GC-A act -3 and NPR2 activator 1.
For CCS(=O)(=O)c1ncc(Cl)c(C(=O)Nc2ccc(S(=O)(=O)N3CCCC(C)C3)cc2)n1 (centres undefined) the results were ADAM10 inh -6, ADAM17 inh -4, GC-A act 43* and NPR2 activator 41*.
`CCOC(=O)CCCSc1nc(-c2ccc3c(c2)OCO3)cc(C(F)(F)F)c1C#N` gave ADAM10 inh -14, ADAM17 inh -5, GC-A act 51* and NPR2 activator 11.
For CCOC(=O)c1cc(-c2csc(COc3ccc(Cl)cc3)n2)on1 the results were ADAM10 inh -2, ADAM17 inh -4, GC-A act 58* and NPR2 activator -4.
For Cc1cccc(NS(=O)(=O)c2ccc(NC(=O)CN(c3cc([N+](=O)[O-])ccc3C)S(C)(=O)=O)cc2)c1 the results were ADAM10 inh 36*, ADAM17 inh 14*, GC-A act -4 and NPR2 activator -1.
CCOCCCNC(=O)/C(C#N)=C/c1ccc(Cl)c([N+](=O)[O-])c1 was read as ADAM10 inh 2, ADAM17 inh 2, GC-A act 55* and NPR2 activator 5.
`CCn1c(SCC(=O)Nc2cc(C)on2)nc2c([nH]c3ccccc32)c1=O` gave ADAM10 inh -4, ADAM17 inh -4, GC-A act 59* and NPR2 activator -1.
COCCn1c(SCC(=O)Nc2cc(C)on2)nc2c([nH]c3ccccc32)c1=O was read as ADAM10 inh -4, ADAM17 inh -3, GC-A act 50* and NPR2 activator -2.
Screening O=C(CSc1nc2ccccc2c(=O)n1-c1ccc(F)cc1)Nc1cc(S(=O)(=O)N2CCOCC2)ccc1Cl returned ADAM10 inh 7, ADAM17 inh 3, GC-A act -3 and NPR2 activator 4.
CCOC(=O)c1cc(-c2csc(COc3ccccc3)n2)on1 was read as ADAM10 inh -6, ADAM17 inh 0, GC-A act 67* and NPR2 activator 15.
`O=C(Nc1nc2c(Cl)ccc(Cl)c2s1)C1CC1` gave ADAM10 inh -1, ADAM17 inh 2, GC-A act 61* and NPR2 activator -6.
For COc1ccc(-n2c(N)c(C(=O)NCC3CCCO3)c3nc4ccccc4nc32)c(OC)c1 (centres undefined) the results were ADAM10 inh -446, ADAM17 inh -155, GC-A act 40* and NPR2 activator 40*.
For C/C(=N\N=C(/N)SC1CC(=O)N(c2ccc(Cl)c(Cl)c2)C1=O)c1cccs1 (centres undefined) the results were ADAM10 inh -3, ADAM17 inh -2, GC-A act -5 and NPR2 activator -9.
For COc1ccccc1NC(=O)CSc1nc(O)cc(=O)n1-c1ccccc1OC the results were ADAM10 inh 21*, ADAM17 inh 3, GC-A act 3 and NPR2 activator -3.
Screening CCOC(=O)c1c(C)[nH]c(C)c1C(=O)CSc1nc2ccccc2c(=O)n1-c1ccccc1C returned ADAM10 inh 14, ADAM17 inh 5, GC-A act 3 and NPR2 activator 0.
COc1ccc(OC[C@@H](O)CN2CCC(C(O)(c3ccccc3)c3ccccc3)CC2)cc1 was read as ADAM10 inh 1, ADAM17 inh 7, GC-A act -16 and NPR2 activator -10.
N#Cc1ccc(S(=O)(=O)N2CCN(C(=O)c3cn(-c4ccccc4)nc3-c3cccnc3)CC2)cc1 was read as ADAM10 inh -11, ADAM17 inh -3, GC-A act -3 and NPR2 activator -4.
Screening Cc1ccc(S(=O)(=O)N2[C@@H](c3ccc(C(C)(C)C)cc3)C(C(=O)O)=CC[C@H]2c2ccc(C(C)C)cc2)cc1 returned ADAM10 inh 22*, ADAM17 inh 4, GC-A act -9 and NPR2 activator 4.
For COc1ccc(/C=N/NC(=O)CNS(=O)(=O)c2ccc(C)cc2)cc1 the results were ADAM10 inh -2, ADAM17 inh 1, GC-A act 4 and NPR2 activator -2.
C/C=C/C(=O)N1CCC(C(=O)NCC2COc3ccccc3O2)CC1 (centres undefined) was read as ADAM10 inh 8, ADAM17 inh 2, GC-A act 3 and NPR2 activator 9.
`O=C1NC(Cc2ccc(O)cc2)c2nc3ccc(Cl)cc3c(=O)n2-c2cc3ccccc3cc21` (centres undefined) gave ADAM10 inh -3, ADAM17 inh 2, GC-A act -1 and NPR2 activator 57*.
For CCCN(CCC)C(=O)c1cc2c(=O)[nH]c3ccc(C)cc3c2s1 the results were ADAM10 inh -104, ADAM17 inh -35, GC-A act 11 and NPR2 activator 8.
For Oc1ccc(-c2[nH]ncc2-c2ccc(Br)cc2)c(O)c1 the results were ADAM10 inh 11, ADAM17 inh 3, GC-A act 67* and NPR2 activator 0.
Nc1nc2c(ncn2[C@@H]2O[C@H](CNCC3=Cc4cc(O)ccc4OC3)[C@@H](O)[C@H]2O)c(=O)[nH]1 was read as ADAM10 inh -4, ADAM17 inh 1, GC-A act 47* and NPR2 activator 39*.
`N#Cc1nc(COc2ccc(Br)cc2)oc1N1CCCCCC1` gave ADAM10 inh 1, ADAM17 inh 2, GC-A act 0 and NPR2 activator 2.
`Cc1ccc(C(=O)OCC(=O)NCc2ccco2)cc1S(=O)(=O)N1CCOCC1` gave ADAM10 inh -11, ADAM17 inh -1, GC-A act 1 and NPR2 activator -3.
`CNC(=O)NC(=O)CSc1nc(-c2cccs2)c(C#N)c(=O)[nH]1` gave ADAM10 inh -9, ADAM17 inh -5, GC-A act 45* and NPR2 activator 23.
For c1ccc(Cn2nnc3c(Nc4ccc5c(c4)OCO5)nc(C4CC4)nc32)cc1 the results were ADAM10 inh -6, ADAM17 inh -5, GC-A act 34 and NPR2 activator 41*.
`Cc1ccc(-c2nnc(SCC(=O)NN=Cc3c[nH]c4ccccc34)n2-c2ccccc2)cc1` gave ADAM10 inh 14, ADAM17 inh 6, GC-A act -13 and NPR2 activator -8.
For Cc1ccc(Cn2c(=O)c3ccccc3n3nc(C)cc23)cc1 the results were ADAM10 inh 1, ADAM17 inh 2, GC-A act 25 and NPR2 activator 36*.
`CCCC1CCC2(CC1)CCC2OC(=O)Nc1cccc(C(F)(F)F)c1` (centres undefined) gave ADAM10 inh -9, ADAM17 inh -1, GC-A act -2 and NPR2 activator -9.
For CCOC(=O)c1c(CN2CCN(CCO)CC2)n(-c2ccccc2)c2cc(Br)c(O)cc12 the results were ADAM10 inh 1, ADAM17 inh -4, GC-A act -35 and NPR2 activator -13.
